# According to PubChem BioAssay:
# Active and inactive are the calls of the source. Unless noted, the rule behind the calls is not given here.
# Columns and labels:
# [1] = compounds binding Alexa647 anti-His antibody – biochemical, small-molecule microarray, 635 nm fluorescence, artefact control for SMM control protein annotation, primary screen (AID 1128); conditions: higher = more signal;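 note: score merges feature fluorescence with signal-to-noise for each printed compound spot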
# [2] = tested on: Human papillomavirus type 1a E7 protein (residues 1-88); test: HPV1a E7 small-molecule binders, primary screen, biochemical, small-molecule microarray, residues 1-88, 635 nm (AID 1129); conditions: small-molecule microarray binding, fluorescence 635 nm; higher = more signal
# [3] = target: Focal adhesion kinase 1 (Homo sapiens) (UniProt Q05397); test: PTK2 protein binding on printed compound slides – biochemical, small-molecule microarray, 635/667 nm fluorescence, BSA, DTT, primary screen (AID 1130); conditions: 635 nm fluorescence, higher = more signal;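 note: composite of spot emission at 667 nm and signal to noise over triplicate slides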
# [4] = tested on: Fibrinogen (Alexa647-labelled); test: Alexa647-fibrinogen binding to printed small molecules – biochemical, small-molecule microarray, 635/667 nm fluorescence, artefact control for SMM control-protein annotation, profiling panel (AID 1131); conditions: fibrinogen-A647 binding fluorescence, higher = more signal;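 note: z-score merges 667 nm fluorescence with per-spot signal-to-noise over triplicate slides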
# [5] = target: Follistatin (Homo sapiens) (UniProt P19883); test: FST protein binding to printed compounds – biochemical, small-molecule microarray, 635/667 nm fluorescence, primary screen (AID 1132); conditions: 635 nm fluorescence, higher = more signal
# [6] = target: Fibroblast growth factor 2 (Homo sapiens) (UniProt P09038); test: basic fibroblast growth factor binding to printed compounds – biochemical, small-molecule microarray, 635/667 nm fluorescence, primary screen (AID 1133); conditions: FGF2, fluorescence 635/667, higher = more signal
# [7] = JC-1 mitochondrial potential readout, lung cancer cells – cell-based, A549, JC-1 fluorescence, basal, 24 h, 100 nL, profiling panel (AID 1138); conditions: higher = more signal;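 note: A549 lung adenocarcinoma cells under basal conditions with no added stimulus; test concentration not given here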
# [8] = tested on: Lefty1; test: Lefty1 protein binding to printed compounds – biochemical, small-molecule microarray, 635/667 nm fluorescence, primary screen (AID 1139); conditions: fluorescence 635/667, higher = more signal
# [9] = tested on: wheat germ agglutinin (Triticum aestivum), Alexa647-labelled; test: Alexa647-WGA lectin binding to printed small molecules – biochemical, small-molecule microarray, 635/667 nm fluorescence, artefact control for SMM control-protein annotation, profiling panel (AID 1140); conditions: WGA-A647 binding, 635 nm fluorescence, higher = more signal;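 note: score merges 667 nm feature emission with signal to noise over triplicate slides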
# [10] = target: Luciferin 4-monooxygenase (Photinus pyralis) (UniProt P08659); test: inhibition of purified Photinus pyralis luciferase – biochemical, luminescence, purified enzyme, 2006 set, primary screen (AID 1141); conditions: purified firefly luciferase, SteadyGlo luminescence, 30 min; higher = more signal, called active from +8 up or from −8 down;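 note: cell-free assay with purified firefly luciferase at 100 ng per well in PBS; test concentration not given here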
# [11] = tested on: Wnt5a (protein binding on small-molecule microarray); test: small molecules binding Wnt5a protein – biophysical, small-molecule microarray, 635/667 nm fluorescence, primary screen (AID 1142); conditions: 635 nm fluorescence, higher = more signal;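 note: fluorescence read at 667 nm with signal to noise per printed feature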
# [12] = ATP-based viability of Huh7 replicon cells – cell-based, CellTiter-Glo luminescence, basal, 48 h, cytotoxicity control for HCV replication inhibitor project, primary screen (AID 1143); conditions: higher = more signal, called active from +8 up or from −8 down;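 note: Huh7 hepatoma cells carrying a hepatitis C replication reporter with no stimulus; test concentration not given here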
# [13] = Pseudomonas biofilm growth suppression – PAO1 strain, BacTiter-Glo luminescence, LB-PBS, primary screen (AID 1144); conditions: P. aeruginosa PAO1 biofilm, 12 h, higher = more signal
# [14] = basal CRE-LacZ reporter activity in PC12 – cell-based, unstimulated, primary screen (AID 1145); conditions: no forskolin, luminescence, 4.5 h, higher = more signal, called active from +8 up or from −8 down
# [15] = forskolin-driven CRE-LacZ activity in PC12 – cell-based, CRE-LacZ reporter, forskolin-stimulated, primary screen (AID 1146); conditions: luminescence, 4.5 h, higher = more signal, called active from +8 up or from −8 down;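 note: PC12 cells with 6xCRE LacZ reporter stimulated by forskolin 10 µM; beta-galactosidase reporter signal reflecting CREB driven transcription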
# [16] = target: Streptavidin (Streptomyces avidinii) (UniProt P22629); test: compounds binding control protein streptavidin – biophysical, small-molecule microarray, 635/667 nm fluorescence, artefact control for SMM compound annotation, primary screen (AID 1147); conditions: higher = more signal;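 note: signal reflects streptavidin binding to arrayed compounds as a control protein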
# [17] = probe aInhba binding on compound microarray – biochemical, small-molecule microarray, 635/667 nm fluorescence, primary screen (AID 1148); conditions: higher = more signal;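 note: score merges 667nm spot fluorescence with signal-to-noise for antibody binding to printed compounds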
# [18] = target: Torsin-1A (Homo sapiens) (UniProt O14656); test: TOR1A wild-type binding on microarray – cell lysate, small-molecule microarray, lysate, 635/667 nm, primary screen (AID 1149); conditions: COS7 hTOR1A-WT lysate, 635 nm fluorescence, higher = more signal
# [19] = target: Torsin-1A (Homo sapiens) (UniProt O14656); test: torsin A mutant lysate binding on microarrays – cell lysate, small-molecule microarray, COS7 lysate, 635/667 nm fluorescence, primary screen (AID 1150); conditions: COS7 hTOR1A mutant lysate, 635 nm fluorescence, higher = more signal;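 note: score pools 667 nm emission and signal to noise measuring lysate protein binding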
# [20] = tested on: Sonic hedgehog protein (Shh); test: Sonic hedgehog microarray binding compounds – biochemical, small-molecule microarray, 635/667 nm fluorescence, primary screen (AID 1151); conditions: 635 nm fluorescence, higher = more signal;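 note: Shh protein binding to compounds spotted on small-molecule microarray slides; score combines spot fluorescence intensity with signal-to-noise across triplicate slides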
# Fibroblast growth factor 2 (Homo sapiens), sequence (P09038 whole entry, looked up): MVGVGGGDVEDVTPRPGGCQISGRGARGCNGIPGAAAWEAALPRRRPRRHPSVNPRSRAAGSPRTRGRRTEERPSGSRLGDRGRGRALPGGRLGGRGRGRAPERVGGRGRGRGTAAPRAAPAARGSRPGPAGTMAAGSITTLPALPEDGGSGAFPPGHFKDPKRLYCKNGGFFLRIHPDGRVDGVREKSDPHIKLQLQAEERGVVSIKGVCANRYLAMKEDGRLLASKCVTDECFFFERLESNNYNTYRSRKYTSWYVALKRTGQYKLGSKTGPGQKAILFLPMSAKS
# Torsin-1A (Homo sapiens), sequence (O14656 whole entry, looked up): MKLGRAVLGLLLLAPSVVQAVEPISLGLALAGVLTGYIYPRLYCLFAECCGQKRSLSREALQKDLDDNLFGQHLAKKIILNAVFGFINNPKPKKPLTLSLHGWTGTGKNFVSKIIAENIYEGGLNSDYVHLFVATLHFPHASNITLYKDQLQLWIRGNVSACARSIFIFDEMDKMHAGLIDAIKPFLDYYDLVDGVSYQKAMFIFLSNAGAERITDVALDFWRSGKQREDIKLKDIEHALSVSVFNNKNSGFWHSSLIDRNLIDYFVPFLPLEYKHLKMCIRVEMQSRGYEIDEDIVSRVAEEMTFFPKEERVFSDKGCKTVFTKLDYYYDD
# Follistatin (Homo sapiens), sequence (P19883 whole entry, looked up): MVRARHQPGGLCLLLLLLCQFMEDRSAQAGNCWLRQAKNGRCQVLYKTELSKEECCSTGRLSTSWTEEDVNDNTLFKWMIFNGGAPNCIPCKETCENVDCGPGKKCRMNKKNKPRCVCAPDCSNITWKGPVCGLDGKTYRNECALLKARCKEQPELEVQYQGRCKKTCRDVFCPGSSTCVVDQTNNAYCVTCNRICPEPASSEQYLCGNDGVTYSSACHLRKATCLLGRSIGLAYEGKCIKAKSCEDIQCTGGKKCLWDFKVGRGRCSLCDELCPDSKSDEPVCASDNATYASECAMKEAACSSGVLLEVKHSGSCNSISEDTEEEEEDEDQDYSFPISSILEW
# Focal adhesion kinase 1 (Homo sapiens), sequence (Q05397 whole entry, looked up): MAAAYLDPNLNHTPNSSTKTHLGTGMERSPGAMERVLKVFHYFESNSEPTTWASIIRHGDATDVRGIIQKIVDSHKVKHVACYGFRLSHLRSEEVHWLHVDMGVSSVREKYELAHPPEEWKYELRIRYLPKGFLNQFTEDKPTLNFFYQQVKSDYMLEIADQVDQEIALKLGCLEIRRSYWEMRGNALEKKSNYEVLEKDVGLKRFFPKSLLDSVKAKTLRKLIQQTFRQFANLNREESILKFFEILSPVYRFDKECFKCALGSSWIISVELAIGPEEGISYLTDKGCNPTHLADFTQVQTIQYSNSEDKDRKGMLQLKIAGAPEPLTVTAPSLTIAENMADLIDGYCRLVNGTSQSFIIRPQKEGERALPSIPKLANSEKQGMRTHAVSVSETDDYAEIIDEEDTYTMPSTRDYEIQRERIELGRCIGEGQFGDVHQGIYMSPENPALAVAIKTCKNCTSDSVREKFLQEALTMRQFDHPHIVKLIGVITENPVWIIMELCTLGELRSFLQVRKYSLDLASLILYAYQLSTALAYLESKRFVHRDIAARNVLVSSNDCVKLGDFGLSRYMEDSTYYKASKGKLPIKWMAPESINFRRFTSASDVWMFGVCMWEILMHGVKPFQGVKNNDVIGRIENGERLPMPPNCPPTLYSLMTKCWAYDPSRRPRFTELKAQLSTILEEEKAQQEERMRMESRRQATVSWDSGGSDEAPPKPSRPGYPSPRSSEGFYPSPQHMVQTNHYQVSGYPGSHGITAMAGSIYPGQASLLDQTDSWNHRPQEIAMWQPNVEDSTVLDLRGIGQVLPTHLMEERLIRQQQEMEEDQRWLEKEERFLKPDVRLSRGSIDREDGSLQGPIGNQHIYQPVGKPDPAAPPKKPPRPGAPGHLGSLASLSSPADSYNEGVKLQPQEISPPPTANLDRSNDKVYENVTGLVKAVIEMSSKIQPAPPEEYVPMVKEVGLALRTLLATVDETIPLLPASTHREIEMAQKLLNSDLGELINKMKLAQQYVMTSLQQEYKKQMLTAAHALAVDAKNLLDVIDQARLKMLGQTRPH
# Streptavidin (Streptomyces avidinii), sequence (P22629 whole entry, looked up): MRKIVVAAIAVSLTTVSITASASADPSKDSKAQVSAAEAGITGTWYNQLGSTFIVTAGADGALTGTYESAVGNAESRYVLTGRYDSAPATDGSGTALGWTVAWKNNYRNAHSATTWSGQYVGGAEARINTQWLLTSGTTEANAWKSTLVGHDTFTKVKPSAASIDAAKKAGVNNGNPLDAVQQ
# Luciferin 4-monooxygenase (Photinus pyralis), sequence (P08659 whole entry, looked up): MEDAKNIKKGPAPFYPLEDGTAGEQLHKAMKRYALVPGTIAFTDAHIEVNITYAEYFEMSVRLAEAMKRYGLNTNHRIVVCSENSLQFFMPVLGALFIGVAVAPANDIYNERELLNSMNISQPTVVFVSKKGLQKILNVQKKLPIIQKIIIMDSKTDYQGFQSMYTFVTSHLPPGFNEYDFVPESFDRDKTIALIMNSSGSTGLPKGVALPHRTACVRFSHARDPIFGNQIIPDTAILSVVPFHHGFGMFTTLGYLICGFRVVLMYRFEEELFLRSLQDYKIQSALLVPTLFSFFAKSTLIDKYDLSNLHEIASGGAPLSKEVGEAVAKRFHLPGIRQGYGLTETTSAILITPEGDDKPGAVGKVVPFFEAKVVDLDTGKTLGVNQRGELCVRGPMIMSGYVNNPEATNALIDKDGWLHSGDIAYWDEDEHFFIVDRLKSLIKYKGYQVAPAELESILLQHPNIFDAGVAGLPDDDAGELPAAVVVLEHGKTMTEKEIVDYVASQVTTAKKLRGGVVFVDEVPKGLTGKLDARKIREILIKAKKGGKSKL
SMILES,composite z-score [1],composite z-score [2],composite z-score [3],composite z-score [4],composite z-score [5],composite z-score [6],z-score [7],composite z-score [8],composite z-score [9],z-score [10],composite z-score [11],z-score [12],z-score [13],z-score [14],z-score [15],composite z-score [16],composite z-score [17],composite z-score [18],composite z-score [19],composite z-score [20]
CC(CCN1CCc2nc(-c3ccccc3)c(-c3ccccc3)cc2C1)=NO[C@@H](C)c1cn([C@H](CO)Cc2ccccc2)nn1,-0.0253,0.219,0.0807,0.929,0.408,0.453,1.22,0.342,0.706,-1.77 (inactive),-0.107,-0.802 (inactive),-0.414 (inactive),0.573 (inactive),-0.795 (inactive),0.52,0.0131,1.62,0.482,1.25
C#CCCCON=C1C[C@@H](O)[C@@H](O)[C@@H]2[C@@H]3C(=O)N(Cc4ccccc4)C(=O)[C@@H]3CC[C@H]12,0.0056,0.126,0.256,-0.307,0.592,0.171,-0.732,0.582,0.253,0.883 (inactive),0.203,-3.22 (inactive),-1.13 (inactive),0.793 (inactive),-0.645 (inactive),0.0194,-0.209,0.289,-0.0292,0.985
C#C[C@@H](CC)O[Si](C#Cc1ccc(Oc2ccccc2)cc1)(C(C)C)C(C)C,0.491,0.649,-0.0378,0.15,0.395,0.307,-1.81,0.63,0.299,0.0007 (inactive),0.142,-0.533 (inactive),0.159 (inactive),-0.738 (inactive),0.0319 (inactive),-0.149,-0.0736,0.293,0.321,0.486
CC(C)N1CC=CC23O[C@@H]4C=CCCOC(=O)C4[C@H]2C(=O)N(CCCCCCO)[C@@H]3C1=O (stereo not given in full),-0.112,-0.807,-0.268,-1.2,-0.851,-1.6,0.526,-0.187,-1.32,-0.127 (inactive),-0.952,0.471 (inactive),-0.454 (inactive),-0.488 (inactive),-0.905 (inactive),-0.717,-0.003,-1.12,-1.57,0.011
CC(C)[Si]1(C(C)C)O[C@@H](c2ccccc2)c2cc(C3CC3)nc(-c3ccccc3)c21,-0.829,-0.466,-0.925,0.412,-0.165,-0.246,-0.271,-0.198,0.105,-0.471 (inactive),-0.0654,0.414 (inactive),-0.134 (inactive),-0.258 (inactive),-0.541 (inactive),0.0887,-0.207,-1,-0.124,0.397
CC(CCN1CCCCc2nc(C)c(C)cc21)=NOC(C)CN1CCCc2nc(C)c(C)cc21 (stereo not given),-0.756,1.12,0.671,0.651,1.36,0.97,-0.12,1.45,0.766,-0.0885 (inactive),0.871,-0.191 (inactive),-0.812 (inactive),-0.24 (inactive),0.0936 (inactive),1.42,0.637,1.19,0.863,1.73
O=C(NN=C1C[C@@H](O)[C@@H](O)[C@@H]2[C@@H]3C(=O)N(c4cccc(Oc5ccccc5)c4)C(=O)[C@@H]3CC[C@@H]12)OCc1ccccc1,-0.0621,0.0508,0.0623,0.81,-0.0636,-0.0953,-0.0675,0.211,0.764,0.663 (inactive),-0.0255,-0.033 (inactive),-0.0198 (inactive),1.6 (inactive),-0.227 (inactive),0.504,-0.183,0.212,0.31,-0.376
C=C(COC)/C(=C/C[C@H](OC(=O)c1ccncc1)c1ccc(CO)o1)c1cc(C(=O)OC)ccc1OC,1.38,1.12,-0.113,-0.0921,1.22,1.32,-0.713,1.14,0.113,-0.448 (inactive),0.868,-0.0528 (inactive),-1.27 (inactive),0.0422 (inactive),0.877 (inactive),-0.24,-0.003,0.787,0.366,1.62
COC(=O)[C@@]1(Cc2ccccc2)[C@H]2c3cc(C(=O)N4CCCC4)n(Cc4ccccn4)c3C[C@H]2CN1C(=O)c1ccccc1,1.81,1.26,0.846,0.412,1.24,0.354,0.449,0.19,0.236,1.93 (inactive),1.25,-1.5 (inactive),-1.42 (inactive),0.201 (inactive),1.06 (inactive),1.02,0.74,0.671,1.91,-0.369
CCOC(=O)C1=CCC(c2cc3ccccc3[nH]2)NC1 (stereo not given),0.693,1.13,1.22,-0.288,1.12,-0.356,0.642,-0.439,1.06,-3.19 (inactive),0.109,-2.83 (inactive),0.756 (inactive),0.369 (inactive),0.464 (inactive),0.338,0.029,0.661,0.449,-0.402
